Results taken from the supplement of paper PMC10515830.
Where a name gives a salt, the structure may show the parent alone.

What was measured:
Conditions in all cases: 10 µM; exposure time 6 h
[1] = tested on: Danio rerio larvae (5 dpf); experiment: difference in excitability vs DMSO (percentage points); higher = more excitable than DMSO
Summary of the method: (§1)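 In 96-well plates, 48 wild-type zebrafish larvae aged 5 dpf per compound received 100 µL egg water with library compound at 10 µM final for 6 h. Three hours into this, a 3-h programme of moving lines and 100 ms, 400Hz tones ran at 28.5 ℃ while plates were photographed every 6 s. Z-LaP Tracker scored the behaviours, and each is given as the compound mean minus the vehicle control mean in percentage points.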

[2] = tested on: Danio rerio larvae (5 dpf); experiment: difference in startle response vs DMSO (percentage points); higher = stronger startle than DMSO
Summary of the method: as §1

[3] = tested on: Danio rerio larvae (5 dpf); experiment: difference in activity during first hour vs DMSO (percentage points); higher = more activity than DMSO
Summary of the method: as §1

[4] = tested on: Danio rerio larvae (5 dpf); experiment: difference in habituation to acoustic stimuli vs DMSO (percentage points); higher = more habituation than DMSO
Summary of the method: as §1

[5] = tested on: Danio rerio larvae (5 dpf); experiment: difference in combined optomotor response to red, green and blue moving lines vs DMSO (percentage points); higher = stronger optomotor response than DMSO
Summary of the method: as §1

SMILES | difference in excitability [1] | difference in startle response [2] | difference in activity during first hour [3] | difference in habituation to acoustic stimuli [4] | difference [5]
CC(C)N(CCCCOCC(=O)NS(C)(=O)=O)c1cnc(-c2ccccc2)c(-c2ccccc2)n1 | 11.4 | 6.8 | -3.12 | 5.08 | 2.84
CN(C)C(=O)C(CCN1CCC(O)(c2ccc(Cl)cc2)CC1)(c1ccccc1)c1ccccc1 [Loperamide (hydrochloride)] | 20.6 | 4.43 | 29.3 | -9.2 | -2.52
CC[C@]1(O)C[C@@H]2CN(CCc3c([nH]c4ccccc34)[C@@](C(=O)OC)(c3cc4c(cc3OC)N(C)[C@H]3[C@@](O)(C(=O)OC)[C@H](OC(C)=O)[C@]5(CC)C=CCN6CC[C@]43[C@@H]65)C2)C1 [Vinblastine (sulfate)] | 11.1 | -3.06 | -6.36 | -2.13 | -3.97
Cc1nc(-c2ccc(OCC(C)C)c(C#N)c2)sc1C(=O)O [Febuxostat] | -0.635 | 0.974 | -3.02 | 3.9 | 5.26
O=C1CN(/N=C/c2ccc([N+](=O)[O-])o2)C(=O)N1 [Nitrofurantoin] | 9.88 | -2.07 | 8.16 | 4.03 | 8.98
C[C@H](CCC(=O)O)[C@H]1CC[C@H]2[C@@H]3[C@H](O)C[C@@H]4C[C@H](O)CC[C@]4(C)[C@H]3C[C@H](O)[C@]12C [Cholic Acid] | -2.04 | 2.75 | 8.68 | 3.98 | -1.08
CC(=O)OCC(=O)[C@@]12N=C(C)O[C@@H]1C[C@H]1[C@@H]3CCC4=CC(=O)C=C[C@]4(C)[C@H]3[C@@H](O)C[C@@]12C [Deflazacort] | 13.1 | 3.69 | -3.59 | -1.6 | 13.9
CCN(CC)CCOC(=O)C1(C2CCCCC2)CCCCC1 [Dicyclomine (hydrochloride)] | 9.55 | -4.86 | -8.86 | -5.06 | -3.96
C[C@@H]1C[C@H]2[C@@H]3CCC4=CC(=O)C=C[C@]4(C)[C@@]3(F)[C@@H](O)C[C@]2(C)[C@@]1(O)C(=O)CO [Dexamethasone] | -4.56 | -3.99 | -6.96 | 0.952 | 3.79
CCCC1O[C@@H]2C[C@H]3[C@@H]4CCC5=CC(=O)C=C[C@]5(C)[C@H]4[C@@H](O)C[C@]3(C)[C@]2(C(=O)CO)O1 (stereo not given in full) [Budesonide] | 4.9 | -3.47 | 4.24 | -2.87 | 12.5
Cn1nnc(-c2ccc(-c3ccc(N4C[C@H](COP(=O)(O)O)OC4=O)cc3F)cn2)n1 [Tedizolid Phosphate] | -1.24 | 8.42 | 3.68 | 2.23 | 0.136
CCCCCCCN(CC)CCCC(O)c1ccc(NS(C)(=O)=O)cc1 (racemic) [(±)-Ibutilide (hemifumarate)] | 17.7 | 1.14 | -7.19 | 6.3 | -6.18
Cc1ccccc1C(=O)Nc1ccc(C(=O)N2CCCC(O)c3cc(Cl)ccc32)c(C)c1 (stereo not given) [Tolvaptan] | 11 | 1.76 | 15.8 | -0.912 | 5.47
CN(Cc1ccc(C(C)(C)C)cc1)Cc1cccc2ccccc12 [Butenafine (hydrochloride)] | 2.06 | 2.01 | -10.7 | 0.859 | -2.95
CN(C)c1nc(N(C)C)nc(N(C)C)n1 [Altretamine] | -0.899 | -2.53 | -6.9 | -1.7 | 0.893
NC(=O)N1c2ccccc2C=Cc2ccccc21 [Carbamazepine] | -5.41 | 5.12 | -2.57 | 0.458 | 11.2
Nc1ncn([C@@H]2O[C@H](CO)[C@@H](O)[C@H]2O)c(=O)n1 [5-Azacytidine] | 6.01 | -4.41 | -3.91 | -4.6 | 0.0811
CC[C@H](C)C(=O)O[C@H]1C[C@H](O)C=C2C=C[C@H](C)[C@H](CC[C@@H](O)C[C@@H](O)CC(=O)O)[C@H]21 [Pravastatin (sodium salt)] | 1.5 | 5.8 | 9.55 | -2.28 | 1.82
CC(C)(C)NCC(O)c1ccc(O)c(CO)c1 (stereo not given) [Salbutamol] | 8.67 | 1.17 | 20.7 | -4.78 | 5.67

SMILES | difference in excitability [1] | difference in startle response [2] | difference in activity during first hour [3] | difference in habituation to acoustic stimuli [4] | difference [5]
CC(C)(C)NC[C@H](O)COc1cccc2c1CCCC2=O [Levobunolol (hydrochloride)] | 5.55 | 1.6 | 12.7 | -1.95 | 5.62
CNC(=C[N+](=O)[O-])NCCSCc1ccc(CN(C)C)o1 [Ranitidine (hydrochloride)] | -1.03 | 4.48 | 11.1 | 0.164 | 7.87
COc1cccc2c1C(=O)c1c(O)c3c(c(O)c1C2=O)C[C@@](O)(C(=O)CO)C[C@@H]3O[C@H]1C[C@H](N)[C@H](O)[C@H](C)O1 [Doxorubicin (hydrochloride)] | 6.65 | 3.55 | -7.11 | 6.05 | -4.42
Nc1nc(=O)n([C@@H]2CS[C@H](CO)O2)cc1F [Emtricitabine] | 1.12 | -4.62 | 11.4 | 4.83 | 7.06
O=P(O)(O)C(O)(Cn1ccnc1)P(=O)(O)O [Zoledronic Acid (hydrate)] | -0.91 | -0.172 | 2.53 | 0.128 | 6.76
CCOc1cc(CC(=O)N[C@@H](CC(C)C)c2ccccc2N2CCCCC2)ccc1C(=O)O [Repaglinide] | 2.26 | 7.77 | 14.4 | 0.755 | 1.85
COc1ccc([C@@H]2Sc3ccccc3N(CCN(C)C)C(=O)[C@@H]2OC(C)=O)cc1 [Diltiazem (hydrochloride)] | 8.73 | -1.93 | 11.2 | -8.44 | 1.27
COc1ccc(CCN(C)CCCC(C#N)(c2ccc(OC)c(OC)c2)C(C)C)cc1OC (stereo not given) [Verapamil (hydrochloride)] | 7.52 | -8.68 | -17.7 | -4.3 | -6.45
CC(=O)[C@]1(O)Cc2c(O)c3c(c(O)c2[C@@H](O[C@H]2C[C@H](N)[C@H](O)[C@H](C)O2)C1)C(=O)c1ccccc1C3=O [Idarubicin (hydrochloride)] | 12.5 | -1.2 | -5.02 | 1.34 | -1.01
Nc1nc2c(c(=O)[nH]1)N(C=O)C(CNc1ccc(C(=O)NC(CCC(=O)O)C(=O)O)cc1)CN2 (racemic) [DL-Folinic Acid (calcium salt)] | -0.743 | 2.87 | 8.84 | 0.082 | 5.53
CCC(=O)NCC[C@@H]1CCc2ccc3c(c21)CCO3 [Ramelteon] | 33 | 0.219 | -13.3 | -1.29 | 6.65
CC(C)[C@H](N)C(=O)OCC(CO)OCn1cnc2c(=O)nc(N)[nH]c21 (stereo not given in full) [Valganciclovir (hydrochloride)] | -0.104 | 2.52 | -5.18 | 1.35 | 3.33
CC(=O)S[C@@H]1CC2=CC(=O)CC[C@]2(C)[C@H]2CC[C@@]3(C)[C@@H](CC[C@@]34CCC(=O)O4)[C@H]12 [Spironolactone] | 2.95 | -1.12 | 0.438 | -0.129 | -0.69
COC1=CC(=O)C[C@@H](C)[C@]12Oc1c(Cl)c(OC)cc(OC)c1C2=O [Griseofulvin] | 3.76 | 5.64 | 19.9 | 2.87 | 8.4
COc1cc(Nc2c(C#N)cnc3cc(OCCCN4CCN(C)CC4)c(OC)cc23)c(Cl)cc1Cl [Bosutinib] | 10.4 | 1.86 | -11.7 | -5.15 | 2.77
CCCCc1nc(Cl)c(CO)n1Cc1ccc(-c2ccccc2-c2nnn[nH]2)cc1 [Losartan (potassium salt)] | 3.08 | 0.6 | 6.85 | -4.35 | -1.12
COc1cc([C@@H]2c3cc4c(cc3[C@@H](O[C@@H]3O[C@@H]5CO[C@@H](c6cccs6)O[C@H]5[C@H](O)[C@H]3O)[C@H]3COC(=O)[C@H]23)OCO4)cc(OC)c1O [Teniposide] | -5.17 | -1.26 | -12 | 3.62 | -8.33
C[C@@H]1C[C@H]2[C@@H]3CCC4=CC(=O)C=C[C@]4(C)[C@@]3(F)[C@@H](O)C[C@]2(C)[C@H]1C(=O)CO [Desoximetasone] | 2.03 | 4.16 | -4.98 | 2.48 | 0.705
